Results: ChEMBL document CHEMBL3433997, “St. Jude Leishmania screening dataset” (2016)

molecular target: Glucose transporter (Leishmania mexicana) (UniProt O61059); experiment: ST_JUDE_LEISH: Cytotoxicity at 2uM final concentration against transgenic Leishmania Mexicana promastigotes LmGT2 that are glucose transport deficient and complemented with the L. Mexicana glucose transporter 2. Activity is measured by DNA content using SYBR green in vitro; type: functional

| SMILES | inhibition |
| --- | --- |
| CCCCc1cc(=O)oc2cc(C)cc(OCc3ccccc3F)c12 | 1.06% |
| CC1CCC(C(C)C)C(OC(=O)CSc2nnc3c(n2)[nH]c2ccccc23)C1 (stereo not given) | -0.42% |
| COc1ccc2nccc([C@@H](O)CN3CCC(NC(=O)C(c4ccccc4C)N4CCC(Cc5ccccc5)CC4)CC3)c2c1 (stereo not given in full) | 2.38% |
| O=C(NC1CCCCC1)N(Cc1cccc(-c2ccc(CNCc3ccc4c(c3)OCO4)cc2)c1)C1CCN(Cc2ccccc2)CC1 | 3.16% |
| N#Cc1ccc2c(c1)CCN(CCC1CCC(NC(=O)/C=C/c3nc4ccccc4s3)CC1)CC2 (stereo not given) | -0.08% |
| CC1CC(NCCCNc2cc(=O)c3ccccc3[nH]2)c2c1cc(Cl)c(Cl)c2Cl (stereo not given) | 2.54% |
| O=C(Nc1ccccc1Br)c1cn(-c2ccccc2)nc1-c1cccc([N+](=O)[O-])c1 | 8.93% |
| O=C(c1cc(-c2ccco2)n[nH]1)N1CCN(S(=O)(=O)c2ccc(Cl)cc2)CC1 | -1.09% |
| Clc1ccc(Nc2nc(Nc3ccc(Cl)c(Cl)c3)nc(Sc3nc4ccccc4[nH]3)n2)cc1Cl | 7.05% |
| c1ccc(Oc2ccc(Nc3ccnc(Nc4cccc(CNCCCN5CCOCC5)c4)n3)cc2)cc1 | -1.79% |
| CC1CN(CC(O)Cn2c3ccc(Br)cc3c3cc(Br)ccc32)CC(C)O1 (stereo not given) | 3.29% |
| COc1cc(C(=O)NCc2nn(CCN3CCC(N4CCCC4)CC3)cc2-c2ccc(Cl)c(Cl)c2)cc(OC)c1OC | 3.75% |
| COc1cc(C(=O)NCCCN2CCN(c3cccc(Cl)c3)CC2)ccc1-c1cc2cc(Cl)c(Cl)cc2[nH]1 | 3.53% |
| CCN(CC)CCCCNc1cc(-c2[nH]c(-c3c(Cl)cccc3Cl)nc2-c2ccc3cc(OC)ccc3c2)ccn1 | -0.83% |
| O=C(Nc1cccc(-c2cccc(-c3nc4ccccc4[nH]3)c2)c1)Nc1ccc(Cl)c(Cl)c1 | 7.6% |
| CN1CCC(C(=O)Nc2cccc(-c3ccc(-c4nc5cc(C(F)(F)F)ccc5[nH]4)s3)c2)CC1 | 6.1% |
| O=C(Nc1cccc(F)c1)NC1CCN(c2ccnc3cc(Cl)ccc23)CC1 | 1.75% |
| CCN(CC)CCN(Cc1ccc(-c2ccc(C(F)(F)F)cc2)cc1)C(=O)c1ccc(-c2ccc(NC(=O)OC)cc2C)cc1 | 10.1% |
| COc1cc2nc(Nc3ccc4c(cnn4Cc4ccccc4)c3)nc(Nc3ccc4c(cnn4Cc4ccccc4)c3)c2cc1OC | 0.51% |
| COc1ccc2c(NN=Cc3cccc(Cl)c3)ccnc2c1 | -0.9% |

| SMILES | inhibition |
| --- | --- |
| COc1ccc2nccc([C@@H](O)CN3CCC(NCc4cn5cc(F)ccc5n4)CC3)c2c1 | -0.13% |
| Fc1ccc2nc(Nc3nc(-c4ccccn4)cs3)sc2c1 | 0.2% |
| NS(=O)(=O)c1ccc(Nc2nccc(-c3c(-c4cccc(NC(=O)c5c(F)cccc5F)c4)nn4ccccc34)n2)cc1 | 8.76% |
| C[C@H](Cc1ccc(C[C@@H](C)NCC(O)c2cc(Cl)c(N)c(Cl)c2)cc1)NCC(O)c1cc(Cl)c(N)c(Cl)c1 (stereo not given in full) | 1.14% |
| CN1CCN(c2ccnc3ccc(NC(=O)Nc4cccc5c(C#N)cccc45)cc23)CC1 | 2.75% |
| CCCC1(NC[C@@H](O)[C@H](Cc2ccccc2)NC(=O)c2cc(NCC)cc(N3CCCCS3(=O)=O)c2)CCCCC1 | 4.36% |
| O=C(O)CNCC(O)c1ccccc1 (stereo not given) | 0.29% |
| CC(C)c1ccc2[nH]c(C(=O)NC3CCC(N4CCCc5ccc(C#N)cc5C4)CC3)cc2c1 (stereo not given) | 1.58% |
| COc1cccc2c(NN=Cc3ccccc3F)ccnc12 | 2.85% |
| CC(C)C[C@@H](NC(=O)OC(C)(C)C)C(=O)Nc1ccc(Cc2ccc(NC(=O)[C@@H](CC(C)C)NC(=O)OC(C)(C)C)cc2)cc1 | 0.63% |
| CS(=O)(=O)N1CC2(CCN(CCC(NC(=S)Nc3ccccc3)c3ccc(Cl)c(Cl)c3)CC2)c2ccccc21 (stereo not given) | -0.39% |
| CCOc1cccc(C(=O)Nc2cccc(CN3CCCN(Cc4cccc(O)c4)CC3)c2)c1 | 3.26% |
| COc1ccc(OCC(=O)Nc2nc(-c3ccc(OC)cc3)c(C)s2)cc1 | -1.09% |
| COc1ccc(-c2ccc(NC(=O)c3cccc(C#N)c3)cc2)cc1CN1CCC(O)CC1 | 2.05% |
| CCNc1cc(C(=O)N[C@@H](Cc2ccccc2)[C@H](O)CNC2CC3CCC2C3)cc(N2CCCCS2(=O)=O)c1 (stereo not given in full) | -3.22% |
| COc1ccc(C(C)Nc2nc(N)c3cc(OC)c(OC)cc3n2)cc1 (stereo not given) | 4.42% |
| COc1cc(NC(=O)c2cccs2)c(OC)cc1NC(=O)Nc1cccc(Cl)c1 | 2.28% |
| O=C(Cc1c[nH]cn1)Nc1cccc(-c2ccc(-c3nc4ccccc4[nH]3)cc2)c1 | -0.08% |
| Cc1cnc(CN(Cc2ccc(-c3ccc(CNCCc4ccc(S(C)(=O)=O)cc4)cn3)cc2)C(=O)c2nn(-c3ccccc3)nc2C)cn1 | 4.81% |
| CC(C)C(=O)Nc1c(F)cc(F)cc1CCc1ccc(O)cc1 | 5.01% |
